{"source": "PubChem BioAssay AID588342", "about": "(National Center for Advancing Translational Sciences (NCATS), 2011)", "note": "In all, about 360,000 compounds went through this assay and about 25,000 (6.9%) were called active. Entries that show only a call come without a potency. Roughly 9% stayed inconclusive and do not appear here. This is one part of a sample in which actives are shown more often than they occur. Calls follow the shape of the dose curve; as a rule, active = well fitted inhibition curve with a large enough effect; inconclusive = small, poorly fitted or top-dose-only effect; inactive = flat fitted curve, though single readings scatter. Potency is read from the fitted curve at half-maximal effect."}
{"molecular_target": "Luciferin 4-monooxygenase (Photinus pyralis) (UniProt P08659)", "sequence (P08659 whole entry, looked up)": "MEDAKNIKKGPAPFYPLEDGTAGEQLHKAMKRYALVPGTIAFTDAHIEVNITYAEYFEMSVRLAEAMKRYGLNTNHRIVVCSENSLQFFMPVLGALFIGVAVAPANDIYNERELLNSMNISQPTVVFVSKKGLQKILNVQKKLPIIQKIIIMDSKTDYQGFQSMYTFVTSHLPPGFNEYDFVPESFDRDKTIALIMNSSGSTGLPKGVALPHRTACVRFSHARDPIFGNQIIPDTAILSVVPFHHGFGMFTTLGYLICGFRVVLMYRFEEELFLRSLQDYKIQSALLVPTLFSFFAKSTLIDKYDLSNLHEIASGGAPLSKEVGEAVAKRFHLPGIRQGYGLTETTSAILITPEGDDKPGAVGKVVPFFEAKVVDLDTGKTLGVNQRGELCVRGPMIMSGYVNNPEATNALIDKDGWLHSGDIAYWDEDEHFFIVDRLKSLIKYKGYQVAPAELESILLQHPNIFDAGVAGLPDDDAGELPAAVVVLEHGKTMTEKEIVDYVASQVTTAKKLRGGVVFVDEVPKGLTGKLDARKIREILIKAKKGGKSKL", "assay": "qHTS profiling assay for firefly luciferase inhibitor/activator using purifed enzyme and Km concentrations of substrates (counterscreen for miR-21 project); also: nearly all actives have a fitted effect of over 55% in size", "details": "purified FLuc, luminescence inhibition; series mostly up to 57.5 µM", "how_it_was_run": "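Purified P. pyralis luciferase (10nM final) with 10uM D-luciferin and 10uM ATP (Km levels) in 50mM Tris acetate pH 7.5, 10mM Mg acetate, 0.01% Tween-20, 0.05% BSA; qHTS 6-point titration, ~60 µM downward; luminescence read.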"}
{"smiles": "COc1ccc(S(=O)(=O)Nc2ccccc2C(=O)N2CCCC2)cc1C", "Potency": "inactive"}
{"smiles": "COc1cccc(C(=O)Nc2nc3ccc(S(C)(=O)=O)cc3s2)c1", "Potency": "6.01 µM (active)"}
{"smiles": "Cc1cc(OC(=O)c2ccccc2)c([N+](=O)[O-])c(=O)[nH]1", "Potency": "inactive"}
{"smiles": "O=C1CC(c2ccccc2)=NN1c1ccc([N+](=O)[O-])cc1", "Potency": "13.5 µM (active)"}
{"smiles": "Cc1ccc(-c2noc(-c3nnn(-c4cccc(C(F)(F)F)c4)c3N)n2)cc1", "Potency": "inactive"}
{"smiles": "COCCn1c(SCC(=O)Nc2ccc3c(c2)CCC3)nc2ccccc2c1=O", "Potency": "inactive"}
{"smiles": "COc1ccc(/C=C(\\C#N)C(=O)OCC(=O)N(C)C2CCS(=O)(=O)C2)cc1", "note": "(stereo not drawn)", "Potency": "inactive"}
{"smiles": "CCN(CC(=O)Nc1ccccc1C(F)(F)F)C(=O)C1CCN(C(=O)Nc2ccccc2)CC1", "Potency": "inactive"}
{"smiles": "Cc1cc(C)cc(NC(=O)CSc2nc3nccnc3c(=O)n2CCc2c[nH]c3ccccc23)c1", "Potency": "inactive"}
{"smiles": "Cc1oc(-c2ccccc2F)nc1CN1CCC(C(=O)NCCc2ccc(Cl)cc2)CC1", "Potency": "inactive"}
{"smiles": "O=C(c1ccc(F)cc1)N1CCCC(c2nc(-c3cccs3)no2)C1", "note": "(stereo not drawn)", "Potency": "inactive"}
{"smiles": "COc1ccc(Cl)cc1NC(=O)C(C)Sc1nc2c(c(=O)[nH]1)CCCC2", "note": "(stereo not drawn)", "Potency": "inactive"}
{"smiles": "CCOc1ccc2nc(N3CCCC(C(=O)Nc4cc(C)ccc4C)C3)sc2c1", "note": "(stereo not drawn)", "Potency": "2.39 µM (active)"}
{"smiles": "COc1ccccc1NC(=O)c1oc2ccccc2c1NC(=O)C(C)C", "Potency": "inactive"}
{"smiles": "O=S(=O)(c1ccccc1)c1nc(-c2ccc(Cl)cc2Cl)oc1N1CCCCC1", "Potency": "inactive"}
{"smiles": "CC1(C)C(c2cccs2)=[N+]([O-])C2(CCCCC2=O)N1O", "note": "(stereo not drawn)", "Potency": "inactive"}
{"smiles": "Cc1c(C(=O)OC(C)C)sc(NC(=O)c2cccnc2)c1C#N", "Potency": "6.75 µM (active)"}
{"smiles": "COc1ccc(/C=C2\\SC(=S)N(CC(=O)NNC(=O)c3ccncc3)C2=O)cc1", "Potency": "5.36 µM (active)"}
{"smiles": "CCC(C(=O)Nc1cccc(-c2nc3cccnc3s2)c1C)c1ccccc1", "note": "(stereo not drawn)", "Potency": "inactive"}
{"smiles": "Cc1ccc(Nc2nc(N3CCOCC3)nc(N3CCOCC3)n2)cc1Cl", "Potency": "inactive"}
{"smiles": "CCn1c(SCC(=O)N(C)C2CCS(=O)(=O)C2)nnc1-c1cccs1", "note": "(stereo not drawn)", "Potency": "inactive"}
{"smiles": "Cc1cccc(NC(=O)CN(c2ccc(C(C)C)cc2)S(=O)(=O)c2c(C)nn(C)c2C)c1C", "Potency": "inactive"}
{"smiles": "COC(=O)c1c(C)[nH]c(C(=O)NCCc2ccc(S(N)(=O)=O)cc2)c1C", "Potency": "inactive"}
{"smiles": "C/C(=N\\NS(=O)(=O)c1cccc([N+](=O)[O-])c1)c1cc2ccccc2o1", "Potency": "inactive"}
{"smiles": "O=C1CC(NNc2ccccc2)C(=O)N1c1cccc(Cl)c1", "note": "(stereo not drawn)", "Potency": "inactive"}
{"smiles": "O=C(CCCOc1ccccc1)Nc1cccc(C(=O)O)c1", "Potency": "15.1 µM (active)"}
{"smiles": "O=C(Nc1cccc(-c2nc3ccccc3o2)c1)c1cccc(Br)c1", "Potency": "inactive"}
{"smiles": "O=S(=O)(c1ccc(C2CCCCC2)cc1)N1CCN(c2ccc(Cl)c(Cl)c2)CC1", "Potency": "inactive"}
{"smiles": "Cc1nn(CC(=O)O)c(=O)c2cc3cc(F)ccc3n12", "Potency": "inactive"}
{"smiles": "O=C(NNS(=O)(=O)c1ccccc1C(F)(F)F)c1cc2ncc(C(F)(F)F)cc2s1", "Potency": "inactive"}
{"smiles": "Cn1nnnc1SCCCNCc1cccc(OCc2ccc(Cl)cc2)c1", "Potency": "inactive"}
{"smiles": "O=C(CSC(=S)N1CCOCC1)c1ccccc1", "Potency": "3.01 µM (active)"}
{"smiles": "CC(C)Cn1c(-c2ccc(S(=O)(=O)N3CCOCC3)cc2)csc1=Nc1cc(Cl)ccc1Cl", "Potency": "inactive"}
{"smiles": "O=C(Nc1ccc(Cl)cc1)c1ccsn1", "Potency": "12 µM (active)"}
{"smiles": "C=CCn1c(=O)c(C(=O)Nc2ncccc2O)c(O)c2ccccc21", "Potency": "inactive"}
{"smiles": "CCOc1ccccc1NC(=O)CN1CCN(S(=O)(=O)c2ccc(Br)cc2)CC1", "Potency": "inactive"}
{"smiles": "CCCCNC(=O)C1CCCN(c2nnc(C)c3c(C)n(-c4ccc(Cl)cc4)nc23)C1", "note": "(stereo not drawn)", "Potency": "inactive"}
{"smiles": "CCOc1[nH]n(-c2ccc(Cl)cc2)c(=O)c1C=Nc1ccc(O)cc1", "Potency": "inactive"}
{"smiles": "O=C1C=C(c2cccc(Br)c2)C[C@@H](c2ccc(F)cc2)C1", "Potency": "inactive"}
{"smiles": "O=c1[nH]c(CCl)nc2cc(-c3ccc(Cl)cc3)sc12", "Potency": "0.107 µM (active)"}
{"smiles": "O=C(N/N=C/c1ccc([N+](=O)[O-])o1)c1cn(-c2ccccc2)nc1-c1ccc(F)cc1", "Potency": "inactive"}
{"smiles": "CC(C)CC(=O)NC(=S)NNC(=O)c1cccc([N+](=O)[O-])c1", "Potency": "inactive"}
{"smiles": "COc1cc(C(=O)OCc2ccc([N+](=O)[O-])cc2)cc(OC)c1OC", "Potency": "inactive"}
{"smiles": "Cc1cccc(NC(=O)CSc2nc(-c3ccco3)cc(C(F)(F)F)n2)c1C", "Potency": "inactive"}
{"smiles": "COc1cc(Cl)c(NC(=O)CC(C)S(=O)(=O)c2cc3c(cc2C)NC(=O)CO3)c(OC)c1", "note": "(stereo not drawn)", "Potency": "inactive"}
{"smiles": "CC1=NN(C(=O)CCCc2ccccc2)C(O)(C(F)(F)F)C1", "note": "(stereo not drawn)", "Potency": "inactive"}
{"smiles": "COc1ccc(N2CCN(C(=O)/C(C#N)=C/c3ccccc3)CC2)cc1", "Potency": "inactive"}
{"smiles": "N#C/C(=C\\c1ccccc1F)c1nc2ccccc2c(=O)[nH]1", "Potency": "inactive"}
{"smiles": "CCN(Cc1ccccc1)Cc1c(O)ccc2c(=O)c(-c3ccc(Cl)cc3Cl)coc12", "Potency": "inactive"}
{"smiles": "N#CCc1ccc(OC(=O)c2cccnc2)cc1", "Potency": "inactive"}
{"smiles": "COc1cc(OC)cc(C(=O)NCC(=O)OCc2csc(-c3ccccc3)n2)c1", "Potency": "inactive"}
{"smiles": "CCOC(=O)c1c(C)[nH]c(C(=O)OCC(=O)c2ccc(OC)cc2OC)c1C", "Potency": "inactive"}
{"smiles": "CCCCOc1ccc(-c2nnc(-c3ccco3)o2)cc1", "Potency": "2.39 µM (active)"}
{"smiles": "N#C/C=C1\\Sc2ccccc2C(=O)N1CC(=O)N1CCN(S(=O)(=O)c2ccccc2)CC1", "Potency": "9.53 µM (active)"}
{"smiles": "O=C(CCN1CCCO1)N1CCCC(N2CCN(c3cccc(C(F)(F)F)c3)CC2)C1", "note": "(stereo not drawn)", "Potency": "inactive"}
{"smiles": "NC(=O)C1CCN(C(=O)c2cn(-c3ccccc3)nc2-c2cccnc2)CC1", "Potency": "inactive"}
{"smiles": "Cc1nnsc1C(=O)Nc1cccc(Cl)c1C", "Potency": "inactive"}
{"smiles": "COc1cccc(C(=O)c2cc3ccc(O)cc3oc2=O)c1", "Potency": "12 µM (active)"}
{"smiles": "COc1ccc2c(c1)C(NS(=O)(=O)OCC(Cl)(Cl)Cl)CCC2", "note": "(stereo not drawn)", "Potency": "inactive"}
{"smiles": "O=S(=O)(c1ccc(SCc2ccc(Br)cc2)nc1)N1CCOCC1", "Potency": "inactive"}
{"smiles": "COc1ccc(N2CCN(C(=O)CCc3nc(-c4ccc(C)cc4)no3)CC2)cc1", "Potency": "inactive"}
{"smiles": "O=C(Cc1ccccc1)Nc1sc2c(c1C(=O)Nc1ccc(Br)cc1)CCC2", "Potency": "inactive"}
{"smiles": "O=CN1CCN(C(=O)c2ccc3c(c2)OCO3)CC1", "Potency": "inactive"}
{"smiles": "Cc1oc(C)c2c(=O)cc(-c3ccc4c(c3)OCO4)cc(OC(=O)c3ccc(Cl)cc3)c12", "Potency": "inactive"}
{"smiles": "O=C(Nc1ccccc1C(F)(F)F)c1cc(-c2ccc(O)cc2)on1", "Potency": "26.9 µM (active)"}
{"smiles": "C=CCn1cc(Cl)cc(C(=O)Nc2ccccc2)c1=O", "Potency": "16.9 µM (active)"}
{"smiles": "Cc1ccc(S(=O)(=O)NCC(=O)Nc2ccc3c(c2)OCCO3)cc1", "Potency": "inactive"}
{"smiles": "COc1ccc(NS(=O)(=O)c2ccc(C)c(C(=O)NNC(=O)c3csc(N4CCOCC4)n3)c2)cc1", "Potency": "inactive"}
{"smiles": "CCOc1ccc(N/C=C/C(=O)c2ccccc2)cc1", "Potency": "0.269 µM (active)"}
{"smiles": "Cc1onc(-c2ccccc2Cl)c1C(=O)OCc1nnc(-c2ccccc2)o1", "Potency": "inactive"}
{"smiles": "COc1ccc(C(=O)/C=C/c2ccc(-c3ccccc3)cc2)cc1CSCC(=O)O", "Potency": "inactive"}
{"smiles": "Cc1cc(C)cc(NC(=O)C(OC(=O)c2ccc(O)cc2)c2ccccc2)c1", "note": "(stereo not drawn)", "Potency": "inactive"}
{"smiles": "O=S(=O)(c1ccc(Br)c2ccccc12)N1CCOCC1", "Potency": "inactive"}
{"smiles": "CCCCNC(=O)C1CCC(CNS(=O)(=O)c2ccc(NC(C)=O)cc2)CC1", "note": "(stereo not drawn)", "Potency": "inactive"}
{"smiles": "CCNc1nc(-c2cc3ccccc3o2)cs1", "Potency": "0.601 µM (active)"}
{"smiles": "CCN(CC)CCCSc1nc2ccccc2s1", "Potency": "inactive"}
{"smiles": "CC(C)Cc1nnc(NC(=O)CCNC(=O)c2ccccc2Cl)s1", "Potency": "inactive"}
{"smiles": "CCCCC(=O)Nc1nnc(S(=O)(=O)N(C)Cc2ccco2)s1", "Potency": "inactive"}
{"smiles": "O=C(CN(Cc1ccccc1)C(=O)c1ccc2c(c1)OCCO2)NCc1ccc2c(c1)OCO2", "Potency": "inactive"}
{"smiles": "Cc1ccc2[nH]c(=O)c(COC(=O)c3ccccn3)cc2c1", "Potency": "inactive"}
{"smiles": "COc1ccc(CCNC(=O)CCCCn2c(=O)c3ccccc3n(Cc3ccccc3)c2=O)cc1OC", "Potency": "inactive"}
{"smiles": "COc1ccc(S(=O)(=O)Nc2cc(C)on2)cc1NC(C)=O", "Potency": "inactive"}
{"smiles": "CCCN1Cc2cccc(C(=O)Nc3ccc(S(=O)(=O)N4CCCCCC4)cc3)c2C1=O", "Potency": "inactive"}
{"smiles": "CCN(CC(=O)Nc1ccc2c(c1)OCO2)S(=O)(=O)c1ccccc1", "Potency": "inactive"}
{"smiles": "Cc1ccc(C(=O)Nc2ccc3c(c2)OCO3)cc1S(=O)(=O)N1CCCCC1", "Potency": "16.9 µM (active)"}
{"smiles": "O=C(NCCOc1cccnc1)c1ccc(OC2CCN(Cc3ccccn3)CC2)cc1", "Potency": "inactive"}
{"smiles": "COCc1nnc(NC(=O)CS(=O)(=O)Cc2ccccc2)s1", "Potency": "inactive"}
{"smiles": "CCN1C(=S)N[C@@H](c2cccc(C(F)(F)F)c2)C(C(=O)OC)=C1C", "Potency": "inactive"}
{"smiles": "O=C(NCc1ccco1)C(=O)c1cn(CC(=O)N2CCCCCC2)c2ccccc12", "Potency": "inactive"}
{"smiles": "O=C(COC(=O)CCCN1C(=O)c2cccc3cccc(c23)C1=O)NC1CCS(=O)(=O)C1", "note": "(stereo not drawn)", "Potency": "inactive"}
{"smiles": "CC(C)Cn1c(C2CC(=O)N(c3ccccc3Cl)C2)nc2ccccc21", "note": "(stereo not drawn)", "Potency": "inactive"}
{"smiles": "O=c1[nH]c2cc(Br)ccc2n2cccc12", "Potency": "inactive"}
{"smiles": "C=CCn1c(=O)c(C(=O)NCc2ccc3c(c2)OCO3)c(O)c2ccccc21", "Potency": "inactive"}
{"smiles": "COc1ccc(C(=O)NCc2ccc(C)cc2)cc1S(=O)(=O)N1CCCC1", "Potency": "inactive"}
{"smiles": "Cc1ccc(NC(=S)NCCc2ccc(Cl)cc2)c(C)c1", "Potency": "inactive"}
{"smiles": "CC(CO)N1CCS(=O)(=O)CC1", "note": "(stereo not drawn)", "Potency": "inactive"}
{"smiles": "CC(=O)c1ccc(S(=O)(=O)N2CCN(C(=O)/C=C/c3ccc4ccccc4n3)CC2)cc1", "Potency": "inactive"}
{"smiles": "COc1cc(/C=N/Nc2nc3ccccc3s2)ccc1O", "Potency": "2.39 µM (active)"}
{"smiles": "CCOc1ccc(C(=O)Nc2cccc(SC)c2)cc1", "Potency": "6.01 µM (active)"}
{"smiles": "O=C(COc1ccccc1Cl)N1CCCCCCC1", "Potency": "inactive"}
{"smiles": "Cc1ccc(NC(=O)C(C)OC(=O)Cc2c[nH]c3ccccc23)cc1S(=O)(=O)N1CCOCC1", "note": "(stereo not drawn)", "Potency": "inactive"}
{"smiles": "CCc1cc(C(c2ccccc2OC)N2CCOCC2)c(NC(=O)c2ccccc2)s1", "note": "(stereo not drawn)", "Potency": "inactive"}
{"smiles": "CC(=O)NS(=O)(=O)c1ccc(NC(=O)C2C3C=CC(C3)C2C(=O)O)cc1", "note": "(stereo not drawn)", "Potency": "inactive"}
